# Data reported in PubChem BioAssay AID1159580 (chemical genetic matrix, 2015).
# Out of some 5,500 compounds screened, about 2,000 (36%) were called active. Roughly 18% stayed inconclusive and do not appear here. Some of the results follow. Unmarked numbers belong to inactive results. Cut-off read from the data, not from the text of the source: active = normalized growth mostly below about 0.91 (no sharp cut-off); inconclusive = no clear call, values can overlap the other calls; inactive = mostly above about 0.92.
# Assay: chemical genetic growth profiling, strain panel (AID 1159580);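 note: tested at 20 µM; growth read once vehicle control cultures reached saturation at 30 °C; 1 = growth at the plate median or of vehicle wells; lower values mean less growth of the strain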
# Details: growth OD
# [1] = S. cerevisiae deletion strains, locus YGR078C, strain PAC10, active compounds read low
# [2] = S. cerevisiae deletion strains, locus YMR263W, strain SAP30, active compounds read low
# [3] = S. cerevisiae deletion strains, locus YNL153C, strain GIM3, active compounds read low
# [4] = S. cerevisiae deletion strains, locus YPL241C, strain CIN2, active compounds read low
compound,measurement,setting,value
N[C@H](C(=O)O)[C@@H]1CC(Cl)=NO1,normalized growth,"S. cerevisiae deletion strains, locus YAL013W, strain DEP1, active compounds read low",0.796 (active)
same,normalized growth,"S. cerevisiae deletion strains, locus YBR021W, strain FUR4, active compounds read low",1.27 [resistant] (active)
same,normalized growth,"S. cerevisiae deletion strains, locus YBR229C, strain ROT2, active compounds read low",0.629 (active)
same,normalized growth,"S. cerevisiae deletion strains, locus YCL029C, strain bik1, active compounds read low",0.258 (active)
same,normalized growth,"S. cerevisiae deletion strains, locus YDL035C, strain GPR1, active compounds read low",0.321 (active)
same,normalized growth,"S. cerevisiae deletion strains, locus YDL074C, strain BRE1, active compounds read low",0.48 (active)
same,normalized growth,"S. cerevisiae deletion strains, locus YDL101C, strain DUN1, active compounds read low",0.23 (active)
same,normalized growth,"S. cerevisiae deletion strains, locus YDL134C, strain PPH21, active compounds read low",0.355 (active)
same,normalized growth,"S. cerevisiae deletion strains, locus YDL185W, strain tfp1, active compounds read low",0.149 (active)
same,normalized growth,"S. cerevisiae deletion strains, locus YDL192W, strain arf1, active compounds read low",0.24 (active)
same,normalized growth,"S. cerevisiae deletion strains, locus YDR101C, strain arx1, active compounds read low",0.287 (active)
same,normalized growth,"S. cerevisiae deletion strains, locus YDR150W, strain NUM1, active compounds read low",0.605 (active)
same,normalized growth,"S. cerevisiae deletion strains, locus YDR162C, strain NBP2, active compounds read low",0.318 (active)
same,normalized growth,"S. cerevisiae deletion strains, locus YDR318W, strain mcm21, active compounds read low",0.199 (active)
same,normalized growth,"S. cerevisiae deletion strains, locus YDR388W, active compounds read low",0.191 (active)
same,normalized growth,"S. cerevisiae deletion strains, locus YDR502C, strain sam2, active compounds read low",0.2 (active)
same,normalized growth,"S. cerevisiae deletion strains, locus YEL061C, strain CIN8, active compounds read low",0.409 (active)
same,normalized growth,"S. cerevisiae deletion strains, locus YER110C, active compounds read low",0.451 (active)
same,normalized growth,"S. cerevisiae deletion strains, locus YER155C, strain BEM2, active compounds read low",0.464 (active)
same,normalized growth,"S. cerevisiae deletion strains, locus YER167W, strain BCK2, active compounds read low",0.288 (active)
same,normalized growth,"S. cerevisiae deletion strains, locus YGL078C, strain dbp3, active compounds read low",0.238 (active)
same,normalized growth,"S. cerevisiae deletion strains, locus YGL086W, strain mad1, active compounds read low",0.267 (active)
same,normalized growth,"S. cerevisiae deletion strains, locus YGL248W, strain PDE1, active compounds read low",0.331 (active)
same,normalized growth,[1],0.437 (active)
same,normalized growth,"S. cerevisiae deletion strains, locus YGR135W, strain pre9, active compounds read low",0.234 (active)
same,normalized growth,"S. cerevisiae deletion strains, locus YGR229C, strain SMI1, active compounds read low",0.197 (active)
same,normalized growth,"S. cerevisiae deletion strains, locus YGR252W, strain gcn5, active compounds read low",0.508 (active)
same,normalized growth,"S. cerevisiae deletion strains, locus YHR030C, strain SLT2, active compounds read low",0.478 (active)
same,normalized growth,"S. cerevisiae deletion strains, locus YHR079C, strain IRE1 (second series), active compounds read low",0.186 (active)
same,normalized growth,"S. cerevisiae deletion strains, locus YHR094C, strain hxt1, active compounds read low",0.275 (active)
same,normalized growth,"S. cerevisiae deletion strains, locus YHR129C, strain ARP1, active compounds read low",0.481 (active)
same,normalized growth,"S. cerevisiae deletion strains, locus YHR200W, strain rpn10, active compounds read low",0.376 (active)
same,normalized growth,"S. cerevisiae deletion strains, locus YIL066C, strain RNR3, active compounds read low",0.468 (active)
same,normalized growth,"S. cerevisiae deletion strains, locus YIL073C, strain SPO22, active compounds read low",0.39 (active)
same,normalized growth,"S. cerevisiae deletion strains, locus YIL125W, strain kgd1, active compounds read low",0.185 (active)
same,normalized growth,"S. cerevisiae deletion strains, locus YIR030C, strain dcg1, active compounds read low",0.26 (active)
same,normalized growth,"S. cerevisiae deletion strains, locus YJL095W, strain BCK1, active compounds read low",0.287 (active)
same,normalized growth,"S. cerevisiae deletion strains, locus YJL134W, strain LCB3, active compounds read low",0.605 (active)
same,normalized growth,"S. cerevisiae deletion strains, locus YJL168C, strain set2, active compounds read low",0.541 (active)
same,normalized growth,"S. cerevisiae deletion strains, locus YJL187C, strain SWE1 (second series), active compounds read low",0.345 (active)
same,normalized growth,"S. cerevisiae deletion strains, locus YJR043C, strain POL32, active compounds read low",0.267 (active)
same,normalized growth,"S. cerevisiae deletion strains, locus YJR075W, strain HOC1, active compounds read low",0.52 (active)
same,normalized growth,"S. cerevisiae deletion strains, locus YKL009W, strain mrt4, active compounds read low",0.381 (active)
same,normalized growth,"S. cerevisiae deletion strains, locus YKL068W, active compounds read low",0.433 (active)
same,normalized growth,"S. cerevisiae deletion strains, locus YKL085W, strain MDH1 (second series), active compounds read low",0.214 (active)
same,normalized growth,"S. cerevisiae deletion strains, locus YKL085W, strain MDH1, active compounds read low",0.214 (active)
same,normalized growth,"S. cerevisiae deletion strains, locus YKL190W, strain CNB1, active compounds read low",0.446 (active)
same,normalized growth,"S. cerevisiae deletion strains, locus YKR001C, strain vps1, active compounds read low",0.189 (active)
same,normalized growth,"S. cerevisiae deletion strains, locus YLR039C, strain RIC1, active compounds read low",0.45 (active)
same,normalized growth,"S. cerevisiae deletion strains, locus YLR058C, strain SHM2, active compounds read low",0.398 (active)
same,normalized growth,"S. cerevisiae deletion strains, locus YLR102C, strain apc9, active compounds read low",0.28 (active)
same,normalized growth,"S. cerevisiae deletion strains, locus YLR262C, strain YPT6, active compounds read low",0.516 (active)
same,normalized growth,"S. cerevisiae deletion strains, locus YLR268W, strain sec22, active compounds read low",0.174 (active)
same,normalized growth,"S. cerevisiae deletion strains, locus YLR330W, strain CHS5, active compounds read low",0.388 (active)
same,normalized growth,"S. cerevisiae deletion strains, locus YLR342W, strain FKS1 (second series), active compounds read low",0.573 (active)
same,normalized growth,"S. cerevisiae deletion strains, locus YLR371W, strain rom2, active compounds read low",0.505 (active)
same,normalized growth,"S. cerevisiae deletion strains, locus YLR418C, strain cdc73, active compounds read low",0.468 (active)
same,normalized growth,"S. cerevisiae deletion strains, locus YML016C, strain PPZ1, active compounds read low",0.364 (active)
same,normalized growth,"S. cerevisiae deletion strains, locus YML032C, strain rad52, active compounds read low",0.238 (active)
same,normalized growth,"S. cerevisiae deletion strains, locus YML124C, strain tub3, active compounds read low",0.302 (active)
same,normalized growth,"S. cerevisiae deletion strains, locus YMR078C, strain ctf18, active compounds read low",0.352 (active)
same,normalized growth,"S. cerevisiae deletion strains, locus YMR223W, strain ubp8, active compounds read low",0.22 (active)
same,normalized growth,[2],0.619 (active)
same,normalized growth,"S. cerevisiae deletion strains, locus YMR307W, strain GAS1, active compounds read low",0.671
same,normalized growth,"S. cerevisiae deletion strains, locus YNL067W, strain RPL9B, active compounds read low",0.353 (active)
same,normalized growth,"S. cerevisiae deletion strains, locus YNL128W, strain TEP1, active compounds read low",0.29 (active)
same,normalized growth,[3],0.504 (active)
same,normalized growth,"S. cerevisiae deletion strains, locus YNL233W, strain BNI4, active compounds read low",0.419 (active)
same,normalized growth,"S. cerevisiae deletion strains, locus YNL250W, strain rad50, active compounds read low",0.246 (active)
same,normalized growth,"S. cerevisiae deletion strains, locus YNL271C, strain bni1, active compounds read low",0.188 (active)
same,normalized growth,"S. cerevisiae deletion strains, locus YNL298W, strain CLA4, active compounds read low",0.319 (active)
same,normalized growth,"S. cerevisiae deletion strains, locus YNL307C, strain MCK1, active compounds read low",0.0999 (active)
same,normalized growth,"S. cerevisiae deletion strains, locus YNL322C, strain KRE1, active compounds read low",0.457 (active)
same,normalized growth,"S. cerevisiae deletion strains, locus YNR052C, strain pop2, active compounds read low",0.11 (active)
same,normalized growth,"S. cerevisiae deletion strains, locus YOL006C, strain TOP1, active compounds read low",0.495 (active)
same,normalized growth,"S. cerevisiae deletion strains, locus YOL012C, strain htz1",0.224
same,normalized growth,"S. cerevisiae deletion strains, locus YOL147C, strain pex11, active compounds read low",0.27 (active)
same,normalized growth,"S. cerevisiae deletion strains, locus YOR061W, strain CKA2, active compounds read low",0.483 (active)
same,normalized growth,"S. cerevisiae deletion strains, locus YOR069W, strain VPS5, active compounds read low",0.447 (active)
same,normalized growth,"S. cerevisiae deletion strains, locus YOR136W, strain idh2, active compounds read low",0.272 (active)
same,normalized growth,"S. cerevisiae deletion strains, locus YOR144C, strain elg1, active compounds read low",0.352 (active)
same,normalized growth,"S. cerevisiae deletion strains, locus YOR184W, strain ser1, active compounds read low",0.152 (active)
same,normalized growth,"S. cerevisiae deletion strains, locus YOR316C, strain cot1, active compounds read low",0.359 (active)
same,normalized growth,"S. cerevisiae deletion strains, locus YPL055C, strain LGE1, active compounds read low",0.448 (active)
same,normalized growth,[4],0.571 (active)
same,normalized growth,"S. cerevisiae deletion strains, locus YPR119W, strain clb2, active compounds read low",0.335 (active)
same,normalized growth,"S. cerevisiae deletion strains, locus YPR141C, strain kar3, active compounds read low",0.272 (active)
same,normalized growth,"S. cerevisiae deletion strains, locus YPR163C, strain tif3, active compounds read low",0.307 (active)
same,normalized growth,"S. cerevisiae deletion strains, locus YPR167C, strain met16, active compounds read low",0.392 (active)
same,normalized growth,"S. cerevisiae deletion strains, strain wtn01, active compounds read low",0.212 (active)
same,normalized growth,"S. cerevisiae strains, strain wild type, active compounds read low",0.351 (active)
N[C@H](C(=O)O)[C@H]1C[C@@H]1C(=O)O,normalized growth,"S. cerevisiae deletion strains, locus YAL040C, strain CLN3, active compounds read low",1.11
same,normalized growth,"S. cerevisiae deletion strains, locus YCL061C, strain MRC1 (second series), active compounds read low",1.01
same,normalized growth,"S. cerevisiae deletion strains, locus YDR363W, strain ESC2, active compounds read low",1.03
same,normalized growth,"S. cerevisiae deletion strains, locus YER002W, strain NOP16, active compounds read low",1.01
same,normalized growth,[1],1.02
same,normalized growth,[2],1.01
same,normalized growth,[3],1.02
same,normalized growth,"S. cerevisiae deletion strains, locus YNL175C, strain NOP13, active compounds read low",1
same,normalized growth,"S. cerevisiae deletion strains, locus YNL197C, strain WHI3, active compounds read low",1.06
same,normalized growth,"S. cerevisiae deletion strains, locus YNL224C, strain SQS1, active compounds read low",0.996
same,normalized growth,"S. cerevisiae deletion strains, locus YOR083W, strain WHI5 (second series), active compounds read low",1.03
same,normalized growth,[4],1.01
